The assay relates to Plasmodium falciparum NF54/iGP1_RE9H ulg8 stage V gametocytes. Description: gametocyte viability (luciferase signal relative to DMSO control) (% of DMSO control); higher = less gametocytocidal activity, active = 50 or less. Conditions: exposure time: 72 h. The essentials: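 NF54/iGP1_RE9Hulg8 stage V gametocytes (day 12; ~2.5% gametocytemia, 3% hematocrit) in medium with 0.5% Albumax II were added to 96-well plates of nanolitre-spotted compounds (10 mM DMSO stocks), giving 10 µM or 1 µM, one well each. Plates were incubated 72 h at 37 °C. Then 90 µl was mixed with 10 µl D-luciferin (30 mg/ml) and luminescence was read on an IVIS Lumina II. Viability is relative to the mean of plate DMSO vehicle controls.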

Values joined by “and” are separate entries in the source; they are usually repeats but may differ in a detail not shown here. Equal entries are not always repeated. Unmarked numbers belong to inactive results.

Experimental findings from the supplement of paper PMC12297408 are described below.

Take `COc1ncc(-c2ccc3nccc(-c4ccnnc4)c3c2)cc1NS(=O)(=O)c1ccc(F)cc1F`: the gametocyte viability by setting is: (concentration: 1 µM) 100; (concentration: 10 µM) 103.
The like results for `CC(C)CC(=O)Nc1n[nH]c2c1CN(C(=O)C1CCN(C)CC1)C2(C)C` were, in that order, 96.4 and 110.
The like results for `COC(=O)Nc1ccc(-c2nc(N3CCOCC3)c3cnn(C4CCN(Cc5cccnc5)CC4)c3n2)cc1` were, in that order, 115 and 117.
The like results for `CN(C)Cc1cccc(N=C(c2ccccc2)c2c(O)[nH]c3cc(C(N)=O)ccc23)c1` were, in that order, 109 and 122.
For `CC(C)c1cnn2c(NCc3ccccc3)cc(NCCCCCCN)nc12`, the gametocyte viability reads like this: (concentration: 1 µM) 102; (concentration: 10 µM) 86.5.
For `Oc1cccc(-c2nc(N3CCOCC3)c3oc4ncccc4c3n2)c1`, the gametocyte viability is 115 (concentration: 1 µM) and 111 (concentration: 10 µM).
The like results for `CCN1CCN(Cc2ccc(-c3cc4c(N[C@H](C)c5ccccc5)ncnc4[nH]3)cc2)CC1` were, in that order, 96.1 and 52.6.
The like results for `Nc1ncnc2c1c(-c1cnc3[nH]ccc3c1)nn2C1CCCC1` were, in that order, 101 and 116.
`O=c1cc(N2CCOCC2)oc2c(-c3ccccc3)cccc12`: the gametocyte viability is, setting by setting: (concentration: 1 µM) 105 and 79.5; (concentration: 10 µM) 103 and 92.
For `O=C1c2ccccc2-c2n[nH]c3cccc1c23`, the gametocyte viability by setting is: (concentration: 1 µM) 95.3 and 98.9; (concentration: 10 µM) 90.5 and 106.
For `C[C@@H](N)[C@H]1CC[C@H](C(=O)Nc2ccncc2)CC1`, the gametocyte viability (concentration: 1 µM) was 107 and 110; the gametocyte viability (concentration: 10 µM) was 107 and 111.
In the case of `CC1CNCCN1S(=O)(=O)c1cccc2cnccc12` (stereo not drawn), the gametocyte viability is 97.5 (concentration: 1 µM) and 97.9 (concentration: 10 µM).
The like results for `COc1cc2nccc(Oc3ccc(NC(=O)Nc4ccc(F)cc4F)c(F)c3)c2cc1OC` were, in that order, 94.9 and 85.
`O=C1C(c2c(O)[nH]c3ccccc23)=Nc2ccccc21` [Indirubin]: the gametocyte viability runs as follows: (concentration: 1 µM) 104 and 100; (concentration: 10 µM) 113 and 97.3.
As to `COc1cc2nccc(Oc3ccc(NC(=O)Nc4cc(C)on4)c(Cl)c3)c2cc1OC` [Tivozanib (AV-951)], the gametocyte viability was 94 (concentration: 1 µM) and 99.8 (concentration: 10 µM).
The like results for `Nc1nccc(Oc2ccc(NC(=O)c3c[nH]cc(-c4ccc(F)cc4)c3=O)cc2F)c1Cl` were, in that order, 102 and 114.
The like results for `CN(C)C1CCN(C(=O)c2ccc(NC(=O)Nc3ccc(-c4nc(N5CCOCC5)nc(N5CCOCC5)n4)cc3)cc2)CC1` were, in that order, 102 and 107.
The like results for `CS(=O)(=O)N1CCN(Cc2cc3nc(-c4cccc5[nH]ncc45)nc(N4CCOCC4)c3s2)CC1` were, in that order, 97.2 and 108.
As to `CN1CCN(CCOc2cc(OC3CCOCC3)c3c(Nc4c(Cl)ccc5c4OCO5)ncnc3c2)CC1` [Saracatinib (AZD0530)], the gametocyte viability is, setting by setting: (concentration: 1 µM) 94.4; (concentration: 10 µM) 92.2.
The like results for `CC[C@@H]1C(=O)N(C)c2cnc(Nc3ccc(C(=O)NC4CCN(C)CC4)cc3OC)nc2N1C1CCCC1` were, in that order, 80.6 and 63.5.
The like results for `CC(=O)c1c(C)c2cnc(Nc3ccc(N4CCNCC4)cn3)nc2n(C2CCCC2)c1=O` were, in that order, 98 and 103.
In the case of `CCS(=O)(=O)c1cccc(-c2cc(C(=O)NC3CCN(C)CC3)c(C)c3[nH]c4ncc(C)cc4c23)c1`, the gametocyte viability is 106 (concentration: 1 µM) and 84.2 (concentration: 10 µM).
Regarding `Cn1cnc2nc(NCCO)nc(NCc3ccccc3)c21` [Iso-olomoucine], the gametocyte viability runs as follows: (concentration: 1 µM) 95; (concentration: 10 µM) 102.
The like results for `OCCn1cc(-c2cnc3nnn(Cc4ccc5ncccc5c4)c3n2)cn1` were, in that order, 93.3 and 98.6.
For `Cn1cc(-c2ccc3nnc(Sc4ccc5ncccc5c4)n3n2)cn1`, the gametocyte viability reads like this: (concentration: 1 µM) 99.7; (concentration: 10 µM) 88.7.
With `CC(C)(C)c1cc(C=C(C#N)C(N)=S)cc(C(C)(C)C)c1O`, the gametocyte viability (concentration: 1 µM) is 103 and the gametocyte viability (concentration: 10 µM) is 102.
The like results for `Cc1ccc(C(=O)Nc2cccc(C(F)(F)F)c2)cc1Nc1nc(-c2cccnc2)nc2c1cnn2C` were, in that order, 100 and 98.7.
The like results for `Cc1ccc(NC(=O)c2cccc(N(C)C)c2)cc1NC(=O)c1ccc(O)cc1` were, in that order, 95.9 and 95.6.
The like results for `COc1cc2ncnc(Nc3cccc(Br)c3)c2cc1OC` were, in that order, 95.6 and 114.
